Assay outcomes deposited in PubChem BioAssay by several laboratories.
Sampled rows, rich in hits. Any-hit rate of the full collection: about 4.8%.
hgDAF12 agonist – hgDAF-12 agonism, primary luciferase screen; activation, % at 6.8 µM; 370,000 compounds, 1.8% hits; HEK293 GAL4-hgDAF12 UAS-luciferase reporter, agonist luminescence; normalized to butyrate control; AID 687014;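 active means activation above a cutoff set at the mean of all screened compounds plus 3 SD, cut at about 10% in these data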;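 further: 0% = DMSO wells and 100% = sodium butyrate wells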
NR1D1 modulator – modulates human Rev-erb alpha binding to DNA | activity, % at 10 µM | Rev-erbα–FITC-DNA binding, fluorescence polarization, 90 min | P20393 | 370,000 compounds, 0.79% hits | AID 1259318;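 active means activity above about 14%, limit read from the data; passing the limit was not always enough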;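 further: 0% = DMSO wells with 35 nM protein and 100% = DMSO wells with 750 nM protein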
ssDAF-12 act – activates DAF-12 receptor from parasite S. stercoralis | HEK293 ssDAF-12/GRIP1 lit1-tk-luc reporter, luminescence; % of 3 µM dafachronic acid response | activation, % at 6.8 µM | 370,000 compounds, 1% hits | AID 652126;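 active means activation above the mean over all tested compounds plus 3 SD, cut at about 0.9% in these data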;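 further: 0% = DMSO-only wells and 100% = 3 µM delta7-dafachronic acid wells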
hcDAF-12 act – activators of H. contortus DAF-12 nuclear receptor; HEK293 hcDAF-12 lit1-tk-luc reporter, luminescence; 0% DMSO, 100% Δ7-dafachronic acid; activation, % at 6.8 µM; 370,000 compounds, 1.4% hits; AID 652067;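 active means activation above the mean of all tested compounds plus 3 SD, cut at about 5.5% in these data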;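 further: 100% = response to 3 µM Δ7-dafachronic acid high control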
DAX1 inh-1 – blocks DAX1 repression of SF-1 activated StAR promoter; 370,000 compounds, 1.1% hits; HEK293T StAR-luciferase reporter, SF-1/DAX-1 repression relief; inhibition, % at 6.8 µM;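 active means inhibition above the mean over all tested compounds plus 3 SD, cut at about 3.6% in these data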;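 further: 0% = DAX-1 cells with DMSO and 100% = cells lacking DAX-1 with DMSO; higher inhibition means more luminescence from relief of DAX-1 repression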
DAX1 inh-2 – inhibits human nuclear receptor DAX1; P51843; 340,000 compounds, 0.99% hits; inhibition, % at 6.75 µM; HEK293 Gal4-DAX1 luciferase reporter, luminescence;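 active means inhibition above the mean over all tested compounds plus 3 SD, cut at about 4.2% in these data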;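 further: 0% = DAX1-transfected cells with DMSO and 100% = empty-vector control cells with DMSO; inhibition shows as a rise in luminescence from relieved DAX1 repression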
Target sequence (P51843 207-470 limits assumed): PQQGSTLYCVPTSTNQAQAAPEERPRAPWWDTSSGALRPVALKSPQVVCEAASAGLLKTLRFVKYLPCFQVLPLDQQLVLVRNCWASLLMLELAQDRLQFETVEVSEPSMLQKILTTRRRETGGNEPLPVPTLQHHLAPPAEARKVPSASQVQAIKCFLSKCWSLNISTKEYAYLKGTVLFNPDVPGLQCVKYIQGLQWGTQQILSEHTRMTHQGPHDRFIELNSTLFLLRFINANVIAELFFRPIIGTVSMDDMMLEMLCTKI
DAX1 conf – confirmation of human DAX1 (NR0B1) inhibitors | AID 652134 | shares compounds with DAX1 inh-1 | HEK293T StAR-promoter luciferase reporter, SF-1/DAX-1 repression | 2,400 compounds, 87% hits | inhibition, % at 6.8 µM;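 active means inhibition above the average of every tested compound plus 3 SD, cut at about 3.8% in these data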;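 further: 0% = DAX-1 cells with DMSO and 100% = no DAX-1 control cells with DMSO; active compounds raise luminescence by relieving repression of the StAR reporter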
SF1 AF2mut Luc – nonselective inhibitor or artifact in SF-1 mutant DAX1 counter-screen; shares compounds with DAX1 inh-1; HEK293 StAR-luciferase, SF-1 AF2 mutant, luminescence; inhibition, % at 6.8 µM; 2,400 compounds, 78% hits; AID 652136;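 active means inhibition above the mean of all tested compounds plus 3 SD, cut at about 3% in these data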;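 further: 0% = DAX-1 transfected cells with DMSO and 100% = cells without DAX-1 with DMSO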
The depositor's hits bear a star; / = no result shown; ! = not active in a repeat.

SMILES	hgDAF12 agonist	NR1D1 modulator	ssDAF-12 act	hcDAF-12 act	DAX1 inh-1	DAX1 inh-2	DAX1 conf	SF1 AF2mut Luc
COc1ccccc1OCc1cc(C(=O)N(C)CCC2CCCCO2)no1 (stereo not given)	10.7*	-6.9	0.2	2.8	5.0*	1.9	7.1*	2.8
NC(=Nc1cccc(F)c1)NC(=O)OCc1ccccc1	7.4	0.9	0.2	-0.1	5.2*	/	5.2*	3.6*
CC[C@H](C)C(=O)O[C@H]1C[C@@H](C)C=C2C=C[C@H](C)[C@H](CC[C@@H]3C[C@@H](O)CC(=O)O3)[C@H]21	1.0	2.5	-1.0	-0.3	5.2*!	0.4	2.4	0.1
COc1cccc(NC(=O)c2sc3nc4n(c(=O)c3c2C)CCC4)c1	5.7	0.1	-0.6	3.0	4.7*	0.1	5.0*	5.9*
C[C@H]1CN([C@@H](C)CO)C(=O)CCCn2cc(nn2)CO[C@@H]1CN(C)S(=O)(=O)c1cn(C)cn1	3.4	-1.5	-0.6	-1.6	0.6	/	/	/
Cc1ccn2cc(-c3cnoc3C)nc2c1	4.6	-2.4	0.0	-0.4	0.6	2.5	/	/
O=[N+]([O-])c1ccccc1/C=C/C1Nc2cccc3cccc(c23)N1	-1.8	-5.0	-0.4	2.5	-1.9	/	/	/
O=c1[nH]c(COc2ccc(Br)cc2Cl)nc2ccccc12	6.0	5.1	-0.5	2.8	7.4*	1.9	7.7*	4.8*
CCCS/C(N)=N/N=C/c1cc(C)ccc1O	10.6*	9.5	0.9	4.0	1.6	3.0	/	/
O=C(NNS(=O)(=O)c1ccc(Br)cc1)c1csnn1	-0.5	-1.3	-0.5	0.0	0.1	5.1*	/	/
O=c1c(-c2ccco2)nc2ccccc2n1C(c1ccccn1)c1nc2ccccc2[nH]1 (stereo not given)	3.9	-7.2	1.1*	2.8	0.8	/	/	/
Nc1ccc(S(=O)(=O)Nc2cnc3c(Cl)cccc3n2)cc1	-2.5	-4.5	-0.5	-1.2	5.7*	2.5	5.2*	-1.1
N/C(=N\OC(=O)c1ccccc1)c1ccncc1	10.2	-0.5	-1.3	0.3	1.4	0.5	/	/
CC(C)NC(=O)N[C@H]1CC[C@H](CC(=O)NCc2ccc(Oc3ccccc3)cc2)O[C@@H]1CO	2.2	0.5	-0.8	0.4	4.5*	/	0.0	2.8
Cc1cccc(NC(=O)CSc2nnc(SCc3ccc(Cl)cc3)s2)c1	-4.0	3.9	-1.6	-1.3	0.0	/	/	/
O=C1CC(c2ccco2)CC2=C1C=Nc1ccccc1N2 (stereo not given)	0.1	-2.9	-1.6	-1.6	-0.3	-1.6	/	/
CC(C)(C)NC(=O)C(c1ccccc1)n1c(=O)c(-c2ccco2)nc2ccccc21 (stereo not given)	0.3	7.4	-0.8	0.0	1.9	/	/	/
C=CC(=O)NC1CCCCN(C(C)C)C1=O (stereo not given)	0.0	-8.4	-0.7	-1.4	0.1	/	/	/
Cc1cccc(-c2cc3nc4c(c(NCc5ccco5)n3n2)CCCC4)c1	11.7*	-4.5	-0.1	0.2	5.0*	1.6	5.4*	3.1*
O=C1c2ccccc2C(c2nnnn2Cc2ccccc2)N1Cc1ccc(F)cc1 (stereo not given)	-2.1	-3.1	-1.0	1.0	1.6	/	/	/
COc1ccccc1CCn1cnc(-c2cccc(F)c2)c1C(C)C	-2.2	-5.8	-2.1	-3.6	-2.3	/	/	/
COCCCNC(=S)NNC(=O)C1CC1c1ccc(C(C)(C)C)cc1 (stereo not given)	3.0	-2.6	-2.0	-0.2	0.1	5.2*	/	/
N#Cc1c(NC(=S)NC(=O)c2ccccc2)sc2c1CCCC2	2.6	4.6	-1.6	-1.2	0.1	0.6	/	/
CCc1ccc2nc(N(CCN(C)C)C(=O)c3ccc4ncsc4c3)sc2c1	8.6	1.2	0.4	1.1	7.6*	-0.2	8.0*	5.4*
